From PubChem BioAssay AID1832 (Broad Institute, 2009) come the findings set out here.

Molecules are shown by their SMILES. The campaign covered roughly 300,000 compounds. About 1,100 (0.37%) were called active. This is one part of a sample in which actives are shown more often than they occur. Unmarked numbers belong to inactive results.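 How the source made its calls: active means inhibition past about -25% in most replicates, and total fluorescence under double the plate's negative control median (limit read from the data); inconclusive means replicates evenly split on the limit, or fluorescence at least double controls; inactive means too little inhibition in most replicates.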

Sequence of Zinc finger protein mex-5 (Caenorhabditis elegans) (Q9XUB2 whole entry, looked up): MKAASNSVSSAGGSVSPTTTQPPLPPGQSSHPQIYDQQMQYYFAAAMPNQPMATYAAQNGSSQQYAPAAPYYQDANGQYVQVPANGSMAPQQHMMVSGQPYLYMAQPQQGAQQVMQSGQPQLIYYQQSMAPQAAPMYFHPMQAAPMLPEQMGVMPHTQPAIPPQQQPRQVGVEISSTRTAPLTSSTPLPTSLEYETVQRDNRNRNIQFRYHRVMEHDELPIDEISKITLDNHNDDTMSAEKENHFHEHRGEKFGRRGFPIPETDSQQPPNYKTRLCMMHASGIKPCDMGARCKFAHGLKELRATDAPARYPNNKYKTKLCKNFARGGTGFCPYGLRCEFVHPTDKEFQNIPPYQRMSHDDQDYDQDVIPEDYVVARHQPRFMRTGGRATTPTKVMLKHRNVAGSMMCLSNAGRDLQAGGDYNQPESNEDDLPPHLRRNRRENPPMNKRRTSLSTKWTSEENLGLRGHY

The test concerns the target Zinc finger protein mex-5 (Caenorhabditis elegans) (UniProt Q9XUB2). As to the kind of experiment: MEX-5 zinc finger RNA-binding disruptors – biochemical, C. elegans, fluorescence polarization, MLPCN library, primary screen (AID 1832).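 Further: 0% = DMSO and -100% = 5 µM competing unlabeled TCR2 RNA.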 Conditions: MEX-5/FITC-TCR2 RNA binding, at 10 µM, stronger effect = lower value. (Fluorescence polarisation rises when a labelled molecule tumbles more slowly, as on binding a larger partner.)
As for `CCC1=C(C(=O)OC)C(c2cc(OC)ccc2OC)C(C#N)=C(N)O1` (stereo not drawn), the activity score (negative = inhibition of binding) is -1.18%. With `COc1cc(/C=C2/C(=O)ON=C2C)ccc1OCc1cccc(F)c1`, the activity score (negative = inhibition of binding) is -9.55%. Under `CSc1nnc(SCc2nc3sc(C(=O)O)c(C)c3c(=O)[nH]2)s1` stands -39.1% (active). As for `Cc1ccc(-n2cc(CN(C)Cc3nccn3C)c(-c3cccc(C)c3)n2)cc1`, the activity score (negative = inhibition of binding) was 1.9%. To `COC(=O)C1=C[C@@H](C(=O)OC)[C@@H]2C3=C(C(=O)[C@]2(C)NC(=O)c2ccccc2)[C@H](C)n2c(=O)n(C)c(=O)n2[C@@H]3C1` belongs 0.374%; to `Cn1ccc(=Nc2ccc(NC(=O)c3ccc(N=c4ccn(C)c5ccc([N+](=O)[O-])cc45)cc3)cc2)cc1`, -46.8% (active); to `Cc1cccn2c(=O)c3cc(C(=O)NCCN4CCOCC4)c(=N)n(Cc4cccnc4)c3nc12`, -41.6% (active).

With `COc1ccccc1Oc1nc(-c2cccnc2)nc2ccccc12`, the activity score (negative = inhibition of binding) is 3.68%. To `COC(=O)c1ccc(NC(=S)Nc2cccc(C)n2)cc1` belongs -0.058%. Under `O=C(c1ccc(F)cc1)n1c(=S)nc2ccccn21` stands 0.662%; under `ON=C1/C(=N\O)CC2(C/C1=N/O)OCCO2`, -31.5% (active).

As for `NC(=O)c1nsc(C(=O)N(CCCN2CCOCC2)C(C(=O)NC2CCCCC2)c2ccc(Cl)cc2)c1N` (stereo not drawn), the activity score (negative = inhibition of binding) was -0.973%. Under `Nc1nnn(CC(=O)N/N=C/c2ccccc2)n1` stands -0.796%; under `COc1ccc(CCNS(=O)(=O)c2cc3c(cc2C)NC(=O)CO3)cc1OC`, 0.926%. Under `Nc1ccc2nc3c(=O)[nH]c(=S)[nH]c3nc2c1` stands -47.2% (active); under `COc1ccc(/C=C2/C(=O)N(c3ccccc3)N=C2C)c(OC)c1`, 1.89%; under `COc1ccc(CCn2c(NN=C3CCCC3)nc3c2c(=O)[nH]c(=O)n3C)cc1`, 1.31%.

With `COc1cc(C(=S)N2CCOCC2)cc(OC)c1OC(=O)c1ccc([N+](=O)[O-])cc1[N+](=O)[O-]`, the activity score (negative = inhibition of binding) is -2.68%. To `COc1ccc(Cn2c(-c3ccc(Cl)cc3)c[n+]3ccccc23)cc1` belongs 2.75%; to `O=C(COC(=O)c1cccc(Cl)c1)Nc1ccc2[nH]c(=O)[nH]c2c1`, 0.565%; to `CC1CC(C)CN(c2ccc(S(=O)(=O)N3CCOCC3)cc2)C1` (stereo not drawn), -0.658%. Consider `CCOC(=O)COc1cc(O)c2c(=O)cc(-c3ccccc3)oc2c1`, for which the activity score (negative = inhibition of binding) was 0.422%. To `COc1cccc(OCC(=O)NNC(=O)c2cnccn2)c1` belongs -22.4%; to `COc1c(O)cc2oc(-c3ccc(O)c(O)c3)cc(=O)c2c1O`, -34.4% (active); to `Cc1nn(C)cc1N1C(=O)c2cccc3c(N)ccc(c23)C1=O`, 1.83%. Take `CCCN1CC=C2C(C#N)=C(N)C(C#N)(C#N)C(c3cc(OC)ccc3OC)C2C1` (stereo not drawn): the activity score (negative = inhibition of binding) is -27.2% (active). Under `COc1ccc(NC(=O)c2cn(-c3ccccc3)nc2SC)cc1` stands 2.01%. Under `CCn1nc(C)c(NC(=O)/C=C/c2ccc(OC)c(COc3ccc(Br)cc3)c2)c1C` stands -2.54%. Under `COc1ccc(C(=O)c2c(C)c(CCC#N)n3ccccc23)c(OC)c1` stands -2.13%; under `CN1C(=O)/C(=C/c2ccco2)SC1=Nc1cccc(C(=O)O)c1`, -30.7% (active); under `Cc1c(CN2CCCCC2)c(O)n(CCO)c(=O)c1C#N`, -12.5%. For `COC(=O)[C@H](Cc1ccccc1)NC(=O)Nc1ccc(OC)cc1`, the activity score (negative = inhibition of binding) was -2.47%. Consider `O=C(COC(=O)c1ccc(F)cc1F)Nc1ncccn1`, for which the activity score (negative = inhibition of binding) was -8.66%. To `COc1ccc(C(=O)/C=C/c2cccnc2)c(OC)c1` belongs 0.878%; to `CN(C)Cc1c(O)ccc2occ(C(O)c3ccccc3)c12` (stereo not drawn), 1.82%. Under `Cc1cc(C)nc(NNC2=CC(=O)CC(C)(C)C2)n1` stands -66.2% (active). Under `CN(C)C(CNC(=O)c1cccc(S(=O)(=O)Nc2ccc(Br)cc2)c1)c1ccco1` (stereo not drawn) stands -4.39%; under `Cc1cc(=O)oc2cc(NC(=O)C3CC(=O)N(Cc4ccccc4)C3)ccc12` (stereo not drawn), -4.23%.

Consider `COc1ccccc1NC(=O)CCSc1nnc(-c2ccc(O)cc2)o1`, for which the activity score (negative = inhibition of binding) was -2.37%. Under `O=C(Cn1cncn1)N/N=C/c1c2ccccc2cc2ccccc12` stands -30% (active). Under `COCCN1C=C2C(=O)C(C)(OC(=O)C3CCCC3)C(=O)C=C2C=C1c1ccsc1` (stereo not drawn) stands -2.5%. To `COC(=O)N/N=C/c1ccc(-c2ccc(Cl)c(Cl)c2)o1` belongs 2.42%; to `Cc1nc(CN(C)C(=O)CC2C(=O)NCCN2Cc2ccc(F)cc2)cs1` (stereo not drawn), -3.2%; to `Cn1c(Nc2ccccc2)cc(=O)n(C)c1=O`, -3.14%.

For `CNC(=O)CN1C(=O)NC(c2ccccc2)(c2ccccc2)C1=O`, the activity score (negative = inhibition of binding) was 2.16%. To `CC(C)(C)N(Cc1ccccc1)C(=O)c1ccncc1` belongs 0.0862%. Under `Cc1nn(C(C)C(=O)NCCC2=CCCCC2)c(=O)c2nn(-c3ccccc3)c(C)c12` (stereo not drawn) stands -2.35%.

As to `Cc1c(C=O)c2ccccc2n1CC(=O)O`, the activity score (negative = inhibition of binding) was -1.11%. Under `O=S(=O)(c1ccccc1)N1CCC(c2ccccc2)CC1` stands -0.204%. As for `CCCCN(C(=O)c1ccc(OC(F)(F)F)cc1)c1c(N)n(CCC)c(=O)[nH]c1=O`, the activity score (negative = inhibition of binding) was 1.98%. Under `Cc1cc(NC(=O)CCC(=O)N(Cc2ccccc2)C(C(=O)NC2CCCC2)c2ccc(C)o2)no1` (stereo not drawn) stands -2.13%. As for `O=C(Cn1nc(C(=O)O)c2ccccc2c1=O)Nc1ccc(F)cc1`, the activity score (negative = inhibition of binding) was -2.04%. Turning to `Cc1cc([N+](=O)[O-])ccc1NC(=O)c1ccc(NC(=O)C(C)C)cc1`, the activity score (negative = inhibition of binding) was 0.662%. For `COC(=O)C1=C(C)Nc2ncnn2C1c1ccco1` (stereo not drawn), the activity score (negative = inhibition of binding) is 0.833%. To `CCOCCCNC(=O)C(NC(=O)CNC(=O)c1ccccc1)c1ccc(OC)cc1` (stereo not drawn) belongs -1.36%; to `Oc1[nH]c2ccc(Br)cc2c1N=Nc1nn[nH]n1`, -74.2% (active); to `C[C@@H](C(=O)Nc1ccc2ccccc2c1)[C@@H]1C[C@@]1(C)[C@@H](NC(=O)c1cccnc1)c1ccccc1`, 2.99%. Under `Cc1ccnc(NC(=O)c2ccc(Cl)c([N+](=O)[O-])c2)c1` stands -0.216%.
